Laboratory results: PubChem BioAssay (NCATS)
Records with an inconclusive call do not appear. Activity calls are given as the source filed them. The call rests on the fitted dose curve; in most records, active means well fitted curve in the direction sought with a large enough effect; inconclusive means small, poorly fitted or top-dose-only effect, or another doubt; inactive means no such curve, though single readings can be large; an effect the other way counts as inactive or inconclusive.

How the values were obtained:
[1] = Cell Viability - H-4-II-E (AID 543);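 further: cells exposed to compound for 40 hours; on the % scale 0 is the no-effect control and ±100 the full control effect; nearly all actives have a fitted effect of over 35% in size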
Procedure, shortened: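 Rat hepatoma H-4-II-E cells, 1500 per well, treated 40 h at 37 °C in complete medium. Cellular ATP read by CellTiter-Glo luminescence; AC50 from Hill fits of concentration-response.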

[2] = Cell Viability - Renal Proximal Tubule (AID 545);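 further: cells exposed to compound for 40 hours; nearly all actives have a fitted effect of over 40% in size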
Procedure, shortened: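 Luminescent ATP signal (CellTiter-Glo) served as the viability read-out after 40 hr compound exposure of freshly isolated rat proximal tubule cells at 37 °C. Concentration-dependent ATP loss was fitted with the Hill equation to give AC50.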

[3] = Cellular Toxicity (caspase-3) HepG2 (AID 654);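 further: cells exposed to compound for 16 hours before reading; 0% = DMSO alone and 100% = caspase signal from 100 µM tamoxifen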
Procedure, shortened: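 HepG2 cells (1500/well) were treated 16 h at 37 °C in complete medium, then caspase 3/7 activity was read by Caspase-Glo luminescence. Data were normalized to DMSO and 100 uM tamoxifen; AC50 came from Hill-equation fits of qHTS concentration-response.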

[4] = Cellular Toxicity (caspase-3) Jurkat (AID 655); details: Jurkat caspase-3 activation, luminescence; caspase-3 activation: at 92.2 µM (top of the series), DMSO = 0%, tamoxifen = 100%;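 further: cells exposed to compound for 16 h at 37 °C before reading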
Procedure, shortened: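 5000 Jurkat cells/well; compound 16 hr, 37 °C; Caspase-Glo 3/7 added, 20 min RT; luminescence read. Norm: DMSO = 0%, tamoxifen 100 uM = 100%. AC50, Hill model.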

[5] = Cellular Toxicity (caspase-3) HUV-EC-C (AID 656)
Procedure, shortened: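 qHTS; HUV-EC-C, 1000 cells/well; 5 hr settle, 16 hr cmpd, 37°C; Caspase-Glo 3/7, 20 min RT; luminescence. Norm: DMSO = 0%, tamoxifen 100 uM = 100%. Hill-fit AC50.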

[6] = Cellular Toxicity (caspase-3) SHSY5Y (AID 657)
Procedure, shortened: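 qHTS, SH-SY5Y, 1500 cells/well, 5 h pre-incubation 37 °C; compound 16 h 37 °C; Caspase-Glo 3/7 1 h RT; luminescence. Norm.: DMSO = 0, 10 uM staurosporine = 100%. Hill fit → AC50.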

[7] = Cellular Toxicity (caspase-3) BJ (AID 658);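 further: 0% = DMSO basal and 100% = 10 µM staurosporine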
Procedure, shortened: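 Luminescent aminoluciferin-substrate cleavage reports caspase 3/7 activity in normal human BJ fibroblasts after 16 hr compound exposure at 37 °C. Normalized to DMSO (basal) and 10 uM staurosporine (100%); AC50 from Hill fit of concentration-response.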

[8] = Cellular Toxicity (caspase-3) MRC-5 (AID 659);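 further: 0% = DMSO basal and 100% = 10 µM staurosporine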
Procedure, shortened: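 Luminescence from caspase-cleaved aminoluciferin substrate (Caspase-Glo 3/7, 1 hr RT) reports caspase 3/7 activity in MRC-5 lung fibroblasts after 16 hr compound exposure. Normalized to DMSO basal and 10 uM staurosporine as 100%; AC50 from Hill fits.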

[9] = Cellular Toxicity (caspase-3) Mesangial (AID 660); details: mesangial cells, normalized: DMSO 0%, 100 µM tamoxifen 100%; at 91.7 µM (top of the series);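 further: cells exposed to compound for 16 h before the caspase read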
Procedure, shortened: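 Human renal glomerular mesangial cells, 1000/well, 5 h at 37 C before 16 h compound treatment. Caspase-Glo 3/7 luminescence after 20 min; normalized to DMSO and 100 uM tamoxifen, AC50 from Hill fit.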

[10] = Cellular Toxicity (caspase-3) SK-N-SH (AID 661);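 further: 0% = DMSO basal and 100% = 10 µM staurosporine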
Procedure, shortened: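 Human SK-N-SH neuroblastoma cells, 1500/well, were exposed to compounds for 16 hours at 37 °C. Caspase-Glo 3/7 luminescence was normalized to DMSO (basal) and 10 uM staurosporine (100%), and AC50 came from a Hill fit.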

[11] = Cellular Toxicity (caspase-3) H-4-II-E (AID 663); details: H-4-II-E rat hepatoma, scaled: DMSO 0%, 100 µM tamoxifen 100%; at 92.2 µM (top of the series);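 further: cells exposed to compound for 16 hr before readout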
Procedure, shortened: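 Luminescence from caspase-cleaved aminoluciferin substrate, read 20 min after reagent addition, reports caspase 3/7 activation in rat H-4-II-E cells after 16 hr compound exposure. Normalized to DMSO (basal) and 100 uM tamoxifen (100%); AC50 from Hill fits.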

[12] = Cellular Toxicity (caspase-3) Hek293 (AID 664); details: HEK293 caspase-3 activation, DMSO = 0%, 100 µM tamoxifen = 100%; at 92.2 µM (top of the series);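 further: cells exposed to compound for 16 h at 37 °C before readout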
Procedure, shortened: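 HEK293 cells in complete medium treated 16 h at 37 °C, then Caspase-Glo 3/7 luminescence read after 20 min at room temperature. Normalized to DMSO and 100 uM tamoxifen; AC50 from Hill fit of concentration-response.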

[13] = Cellular Toxicity (caspase-3) N2a (AID 665);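 further: compound exposure lasted 16 h at 37 °C before readout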
Procedure, shortened: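 Mouse N2a neuroblastoma cells, 1500 per well, treated 16 h at 37 °C in complete medium; caspase-3/7 activity by Caspase-Glo luminescence after 1 h. Normalized to DMSO and 10 uM staurosporine; AC50 from Hill fits.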

[14] = Cellular Toxicity (caspase-3) NIH 3T3 (AID 666);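 further: 0% = DMSO basal and 100% = 100 µM tamoxifen stimulation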
Procedure, shortened: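 Mouse NIH 3T3 fibroblasts (1000/well) treated 16 h at 37 C; caspase-3/7 activity measured by Caspase-Glo 3/7 luminescence after 20 min. Normalized to DMSO and 100 uM tamoxifen; AC50 from Hill fits.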

[15] = Cellular Toxicity (caspase-3) Renal Proximal Tubule (AID 667); details: Potency: caspase-3 activation;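 further: cells exposed to compound for 16 hours at 37 °C before detection; 0% = DMSO basal and 100% = 10 µM staurosporine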
Procedure, shortened: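 AC50 derived by standard Hill fit of concentration-response data, normalized between DMSO basal and 10 uM staurosporine as 100% stimulation. Cells: primary rat kidney proximal tubule, 16 h treatment at 37 °C.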

[16] = target: Cytochrome P450 3A4 (Homo sapiens) (UniProt P08684); test: qHTS Assay for Inhibitors and Substrates of Cytochrome P450 3A4 (AID 884); further: on the % scale 0 is the no-effect control and ±100 the full control effect; nearly all actives have a fitted effect of over 50% in size
Chain of Cytochrome P450 3A4 (Homo sapiens) (P08684 whole entry, looked up): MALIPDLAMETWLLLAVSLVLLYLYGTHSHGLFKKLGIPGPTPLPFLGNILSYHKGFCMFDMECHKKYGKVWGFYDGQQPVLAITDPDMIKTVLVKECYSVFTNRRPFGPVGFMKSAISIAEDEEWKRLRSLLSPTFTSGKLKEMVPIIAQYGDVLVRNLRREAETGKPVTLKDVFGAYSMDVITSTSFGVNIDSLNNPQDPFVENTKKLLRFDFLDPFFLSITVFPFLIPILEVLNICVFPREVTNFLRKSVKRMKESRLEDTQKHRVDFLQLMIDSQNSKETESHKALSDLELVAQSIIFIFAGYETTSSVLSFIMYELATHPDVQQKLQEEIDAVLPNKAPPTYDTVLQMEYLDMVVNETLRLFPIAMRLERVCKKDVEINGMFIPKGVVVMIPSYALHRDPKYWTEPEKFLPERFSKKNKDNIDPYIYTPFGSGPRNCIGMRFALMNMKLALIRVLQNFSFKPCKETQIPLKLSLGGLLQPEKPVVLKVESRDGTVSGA
Procedure, shortened: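 20 nM human CYP3A4 with 25 uM Luciferin-PPXE (at KM) in 200 mM KPO4, preincubated 10 min with compound; NADPH regeneration started a 60 min RT reaction. Luciferin detected by luminescence, normalized to 57 uM ketoconazole as full inhibition.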

[17] = Cell Viability - LYMP2-001 (AID 921);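 further: cells exposed to compound for 24 h at 37 °C; 0% = DMSO only and full inhibition = tetraoctylammonium bromide control wells; nearly all actives have a fitted effect of over 70% in size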
Procedure, shortened: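 Steps: seed 2500 lymphoblastoid cells/well; 5 hr, 37 C; add compound; 24 hr, 37 C; CellTiter-Glo reagent, 30 min room temperature; read luminescence. Concentration-response modeled by Hill equation for AC50.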

[18] = Cell Viability - Mesenchymal (AID 546);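 further: cells exposed to compound for 40 hours before reading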
Procedure, shortened: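 Normal human renal glomerulus-derived kidney mesenchymal cells, 1000 per well in complete medium, were treated with compounds for 40 hr at 37 °C. Viability was read as intracellular ATP by CellTiter-Glo luminescence; AC50 values came from Hill-equation fits of qHTS concentration-response data.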

[19] = target: Cytochrome P450 3A4 (Homo sapiens) (UniProt P08684); test: qHTS Assay for Activators of Cytochrome P450 3A4 (AID 885); further: nearly all actives have a fitted effect of over 65% in size
Procedure, shortened: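 Signal was normalized against complete inhibition by 57 uM ketoconazole. The reaction used 20nM CYP3A4 with 25uM Luciferin-PPXE, 10-min compound preincubation and a 60-min NADPH-supported step at RT.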

[20] = Cell Viability - SH-SY5Y (AID 544); details: SH-SY5Y neuroblastoma cell viability; viability change, negative = cytotoxic: at 92.2 µM (top of the series);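 further: cells exposed to compound for 40 hours; nearly all actives have a fitted effect of over 55% in size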
Procedure, shortened: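 SH-SY5Y human neuroblastoma cells (1500/well) incubated 5 h, then compound-treated 40 h at 37 °C in complete medium. Viability read as intracellular ATP by CellTiter-Glo luminescence after 20 min; AC50 from Hill-equation fits of qHTS concentration-response.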

Cc1cccc([N+](=O)[O-])c1C(=O)O
inactive: Potency [1] | Potency [2] | Potency [3] | caspase-3 activation [4] 0.48% | outcome [5] | outcome [6] | outcome [7] | outcome [8] | caspase-3 activation [9] -0.481% | outcome [10] | caspase-3 activation [11] 1.44% | caspase-3 activation [12] 2.11% | outcome [13] | outcome [14] | Potency [15] | Potency [16] | Potency [17]

CCCOCC(C)O (stereo not given)
inactive: Potency [1] | Potency [2] | Potency [18] | Potency [3] | caspase-3 activation [4] 3.45% | outcome [6] | outcome [7] | outcome [8] | caspase-3 activation [9] 0.289% | outcome [10] | caspase-3 activation [11] -0.784% | caspase-3 activation [12] -1.05% | outcome [13] | outcome [14] | Potency [15] | Potency [16] | Potency [17]

CC(=O)Nc1ccc(N)cc1
inactive: Potency [1] | Potency [2] | Potency [18] | Potency [3] | caspase-3 activation [4] 0.0249% | outcome [6] | outcome [7] | outcome [8] | caspase-3 activation [9] 0.253% | outcome [10] | caspase-3 activation [11] -0.322% | caspase-3 activation [12] -0.0268% | outcome [13] | outcome [14] | Potency [15] | Potency [16] | Potency [17]

CCNc1cc(O)ccc1C
inactive: Potency [1] | Potency [2] | Potency [3] | caspase-3 activation [4] 0.87% | outcome [5] | outcome [6] | outcome [7] | outcome [8] | caspase-3 activation [9] 0.47% | outcome [10] | caspase-3 activation [11] 1.36% | caspase-3 activation [12] 0.389% | outcome [13] | outcome [14] | Potency [15] | outcome [19] | Potency [17]

Cc1ccc(Cl)cc1N
inactive: Potency [1] | Potency [2] | Potency [18] | Potency [3] | caspase-3 activation [4] 4% | outcome [5] | outcome [6] | outcome [7] | outcome [8] | caspase-3 activation [9] -0.617% | outcome [10] | caspase-3 activation [11] -0.363% | caspase-3 activation [12] -3.36% | outcome [13] | outcome [14] | Potency [15] | outcome [19] | Potency [17]

Cc1cc(C(=O)O)ccc1[N+](=O)[O-]
inactive: Potency [20] | Potency [2] | Potency [18] | Potency [3] | caspase-3 activation [4] -1.06% | outcome [5] | outcome [6] | outcome [7] | outcome [8] | caspase-3 activation [9] 0.159% | outcome [10] | caspase-3 activation [11] -0.927% | caspase-3 activation [12] 1.07% | outcome [13] | outcome [14] | Potency [15] | Potency [17]

CSCCC=O
inactive: Potency [20] | Potency [2] | Potency [3] | caspase-3 activation [4] -1.33% | outcome [5] | outcome [6] | outcome [7] | outcome [8] | caspase-3 activation [9] 0.0965% | outcome [10] | caspase-3 activation [11] -0.467% | caspase-3 activation [12] -2.79% | outcome [13] | outcome [14] | Potency [15] | Potency [16] | Potency [17]

FB(F)F
inactive: Potency [20] | Potency [2] | Potency [3] | caspase-3 activation [4] 1.14% | outcome [5] | outcome [6] | outcome [7] | outcome [8] | caspase-3 activation [9] 3.07% | outcome [10] | caspase-3 activation [11] 0.388% | caspase-3 activation [12] 2.37% | outcome [13] | outcome [14] | Potency [15] | Potency [16] | Potency [17]

N#CCc1ccccc1[N+](=O)[O-]
inactive: Potency [2] | Potency [18] | Potency [3] | caspase-3 activation [4] 1.28% | outcome [5] | outcome [6] | outcome [7] | outcome [8] | caspase-3 activation [9] -0.803% | outcome [10] | caspase-3 activation [11] 1.83% | outcome [13] | outcome [14] | Potency [15] | Potency [17]

C=CCCCCCCC=C
inactive: Potency [20] | Potency [2] | Potency [18] | Potency [3] | caspase-3 activation [4] 2.57% | outcome [5] | outcome [6] | outcome [7] | caspase-3 activation [9] 4.38% | outcome [10] | caspase-3 activation [11] 1.95% | caspase-3 activation [12] 5.13% | outcome [13] | outcome [14] | Potency [15] | Potency [17]

NC(=O)CCCCC(N)=O
inactive: Potency [20] | Potency [2] | Potency [18] | Potency [3] | caspase-3 activation [4] 2.15% | outcome [5] | outcome [6] | outcome [7] | outcome [8] | outcome [10] | caspase-3 activation [11] 0.202% | caspase-3 activation [12] -0.72% | outcome [13] | outcome [14] | Potency [15] | Potency [16] | Potency [17]

CC1(N)CCC(C(C)(C)N)CC1 (stereo not given)
inactive: Potency [2] | Potency [18] | Potency [3] | caspase-3 activation [4] 1.23% | outcome [5] | outcome [6] | outcome [7] | outcome [8] | caspase-3 activation [9] -0.66% | caspase-3 activation [11] 0.688% | caspase-3 activation [12] -1.41% | outcome [13] | outcome [14] | Potency [15] | Potency [16] | Potency [17]

COc1ccc(N)c(OC)c1
inactive: Potency [20] | Potency [2] | Potency [18] | Potency [3] | caspase-3 activation [4] 0.6% | outcome [5] | outcome [6] | outcome [7] | outcome [8] | caspase-3 activation [9] 0.311% | caspase-3 activation [11] 1.91% | caspase-3 activation [12] -1.28% | outcome [13] | outcome [14] | Potency [15] | outcome [19] | Potency [17]

CCOC(C)(C)C
inactive: Potency [20] | Potency [2] | Potency [3] | caspase-3 activation [4] -1.17% | outcome [5] | outcome [6] | outcome [7] | outcome [8] | caspase-3 activation [9] -0.979% | caspase-3 activation [11] -0.707% | caspase-3 activation [12] 1.78% | outcome [13] | outcome [14] | Potency [15] | Potency [16] | Potency [17]

CCCCC(CC)COC(=O)CCCCC(=O)OCC(CC)CCCC (stereo not given)
inactive: Potency [20] | Potency [2] | Potency [18] | Potency [3] | caspase-3 activation [4] -0.708% | outcome [5] | outcome [6] | outcome [7] | outcome [8] | caspase-3 activation [9] 0.289% | caspase-3 activation [11] -0.0264% | caspase-3 activation [12] 0.675% | outcome [13] | outcome [14] | Potency [15] | Potency [17]
